From the supplement of paper PMC10849652
About 7,900 targets were measured; listed, in parts, are those with a hit and a random draw of the rest. About 0.6% of all pairs of compound and target were hits. Unmarked numbers belong to inactive results.

Experiments:
Experiment in all cases: log2 fold change, soluble protein after heating vs DMSO (PISA); higher = thermal stabilisation; K562 cells, 10 uM, 30 min; active = over 0.2 and 3.5 SD of the protein, either way, in both replicates (recomputed)
saracatinib = compound: CN1CCN(CCOc2cc(OC3CCOCC3)c3c(Nc4c(Cl)ccc5c4OCO5)ncnc3c2)CC1 [saracatinib]
Outline: (§1)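 Thermal stability values are relative to control samples and come from duplicates. They are expressed as log2 fold changes. For measurement, K562 cells (2×10^6 cells/mL) received 10 μM compound for 30 min, and aliquots were heated for 3 min over 48°C-58°C, pooled, and extracted at 4°C in PBS with 0.5% NP-40. Soluble protein, the supernatant after 21,000xg for 90 min, was quantified by TMTpro 16plex LC-MS/MS with equalised channel sums.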

sotrastaurin = compound: CN1CCN(c2nc(C3=C(c4c[nH]c5ccccc45)C(=O)NC3=O)c3ccccc3n2)CC1 [sotrastaurin]
Outline: as §1

alvocidib = compound: CN1CC[C@H](c2c(O)cc(O)c3c(=O)cc(-c4ccccc4Cl)oc23)[C@H](O)C1 [alvocidib]
Outline: as §1

Tubastatin A = compound: CN1CCc2c(c3ccccc3n2Cc2ccc(C(=O)NO)cc2)C1 [Tubastatin A]
Outline: as §1

[1] = compound: CNC(=O)C1=CC=CC=C1NC2=NC(=NC=C2Cl)NC3=C(C=C(C=C3)N4CCOCC4)OC
Outline: as §1

defactinib = compound: CNC(=O)c1ccc(Nc2ncc(C(F)(F)F)c(NCc3nccnc3N(C)S(C)(=O)=O)n2)cc1 [defactinib]
Outline: as §1

rucaparib = compound: CNCc1ccc(-c2[nH]c3cc(F)cc4c3c2CCNC4=O)cc1 [rucaparib]
Outline: as §1

[2] = compound: CNc1nc(-c2ccc3c(N)n[nH]c3c2)cc(N2C[C@@H](C(=O)NC3CCCCC3)CC[C@H]2C)n1
Outline: as §1

encorafenib = compound: COC(=O)N[C@@H](C)CNc1nccc(-c2cn(C(C)C)nc2-c2cc(Cl)cc(NS(C)(=O)=O)c2F)n1 [encorafenib]
Outline: as §1

[3] = compound: COC(=O)[C@H](CCSC)NC(=O)C1=C(C=C(C=C1)NC[C@H](CS)N)C2=CC=CC=C2
Outline: as §1

[4] = compound: COC1=CC=C(C=C1)CN2C=CC3=C2C=C(C=C3)C(=O)NO
Outline: as §1

filanesib = compound: CON(C)C(=O)N1N=C(c2cc(F)ccc2F)S[C@@]1(CCCN)c1ccccc1 [filanesib]
Outline: as §1

zotarolimus = compound: CO[C@H]1C[C@@H]2CC[C@@H](C)[C@@](O)(O2)C(=O)C(=O)N2CCCC[C@H]2C(=O)O[C@H]([C@H](C)C[C@@H]2CC[C@H](n3cnnn3)[C@H](OC)C2)CC(=O)[C@H](C)/C=C(\C)[C@@H](O)[C@@H](OC)C(=O)[C@H](C)C[C@H](C)/C=C/C=C/C=C/1C [zotarolimus]
Outline: as §1

idasanutlin = compound: COc1cc(C(=O)O)ccc1NC(=O)[C@@H]1N[C@@H](CC(C)(C)C)[C@](C#N)(c2ccc(Cl)cc2F)[C@H]1c1cccc(Cl)c1F [idasanutlin]
Outline: as §1

alisertib = compound: COc1cc(Nc2ncc3c(n2)-c2ccc(Cl)cc2C(c2c(F)cccc2OC)=NC3)ccc1C(=O)O [alisertib]
Outline: as §1

[5] = compound: COc1cc2nc(-c3cc(F)ccc3O)nc(N[C@@H]3CNC[C@H]3C(C)(C)O)c2cc1OC
Outline: as §1

gefitinib = compound: COc1cc2ncnc(Nc3ccc(F)c(Cl)c3)c2cc1OCCCN1CCOCC1 [gefitinib]
Outline: as §1

[6] = compound: COc1cccc2cc(-c3nc([C@H]4CC[C@H](C(=O)O)CC4)n4ncnc(N)c34)[nH]c12
Outline: as §1

lapatinib = compound: CS(=O)(=O)CCNCc1ccc(-c2ccc3ncnc(Nc4ccc(OCc5cccc(F)c5)c(Cl)c4)c3c2)o1 [lapatinib]
Outline: as §1

pictilisib = compound: CS(=O)(=O)N1CCN(Cc2cc3nc(-c4cccc5[nH]ncc45)nc(N4CCOCC4)c3s2)CC1 [pictilisib]
Outline: as §1

UniProt Q16822, sequence (Q16822 whole entry, looked up): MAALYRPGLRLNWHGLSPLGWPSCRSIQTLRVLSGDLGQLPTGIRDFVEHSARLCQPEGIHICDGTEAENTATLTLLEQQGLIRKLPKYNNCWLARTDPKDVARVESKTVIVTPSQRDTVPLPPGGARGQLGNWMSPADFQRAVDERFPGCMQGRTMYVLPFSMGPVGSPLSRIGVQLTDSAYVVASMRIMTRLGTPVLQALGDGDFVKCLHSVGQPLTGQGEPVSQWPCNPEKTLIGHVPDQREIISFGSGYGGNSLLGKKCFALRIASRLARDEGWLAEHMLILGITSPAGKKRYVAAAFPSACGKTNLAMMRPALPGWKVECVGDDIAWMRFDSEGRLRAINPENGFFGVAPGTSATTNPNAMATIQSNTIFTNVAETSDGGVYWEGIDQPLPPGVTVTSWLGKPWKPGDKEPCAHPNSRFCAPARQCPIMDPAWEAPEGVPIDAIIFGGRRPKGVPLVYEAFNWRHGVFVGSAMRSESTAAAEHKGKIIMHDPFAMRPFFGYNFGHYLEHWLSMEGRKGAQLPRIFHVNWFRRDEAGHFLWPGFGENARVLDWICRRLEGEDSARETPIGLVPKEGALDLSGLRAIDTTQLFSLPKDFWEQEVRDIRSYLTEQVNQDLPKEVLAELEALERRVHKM
UniProt P42785, sequence (P42785 whole entry, looked up): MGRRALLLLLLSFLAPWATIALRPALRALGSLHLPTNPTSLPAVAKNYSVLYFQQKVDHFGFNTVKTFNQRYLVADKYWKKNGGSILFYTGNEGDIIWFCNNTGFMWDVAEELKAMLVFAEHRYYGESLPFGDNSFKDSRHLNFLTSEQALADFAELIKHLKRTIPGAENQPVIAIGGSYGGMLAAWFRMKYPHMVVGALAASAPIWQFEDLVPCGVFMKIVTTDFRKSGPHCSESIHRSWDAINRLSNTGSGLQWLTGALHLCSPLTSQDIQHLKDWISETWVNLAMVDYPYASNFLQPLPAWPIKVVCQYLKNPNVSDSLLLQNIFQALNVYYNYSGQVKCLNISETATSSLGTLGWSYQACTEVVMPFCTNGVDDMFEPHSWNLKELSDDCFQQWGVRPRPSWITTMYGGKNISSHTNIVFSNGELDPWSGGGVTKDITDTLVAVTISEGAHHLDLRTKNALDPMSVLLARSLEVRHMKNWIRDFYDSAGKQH
UniProt Q969N2, sequence (Q969N2 whole entry, looked up): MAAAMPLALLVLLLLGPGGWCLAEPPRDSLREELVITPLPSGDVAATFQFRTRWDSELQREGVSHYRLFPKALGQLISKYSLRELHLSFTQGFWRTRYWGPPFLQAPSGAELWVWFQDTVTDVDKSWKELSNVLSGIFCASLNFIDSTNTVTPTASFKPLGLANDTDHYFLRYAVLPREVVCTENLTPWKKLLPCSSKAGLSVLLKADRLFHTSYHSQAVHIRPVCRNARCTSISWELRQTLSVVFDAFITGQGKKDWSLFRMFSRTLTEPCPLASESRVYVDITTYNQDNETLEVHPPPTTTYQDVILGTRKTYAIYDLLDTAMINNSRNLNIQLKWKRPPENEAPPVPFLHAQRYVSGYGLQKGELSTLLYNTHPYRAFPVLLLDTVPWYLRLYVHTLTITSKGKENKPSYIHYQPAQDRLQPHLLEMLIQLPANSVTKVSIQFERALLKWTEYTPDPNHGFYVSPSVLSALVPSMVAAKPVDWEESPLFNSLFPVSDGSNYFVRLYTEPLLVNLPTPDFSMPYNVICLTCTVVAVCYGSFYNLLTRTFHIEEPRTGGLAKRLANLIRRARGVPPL
UniProt P53609, sequence (P53609 whole entry, looked up): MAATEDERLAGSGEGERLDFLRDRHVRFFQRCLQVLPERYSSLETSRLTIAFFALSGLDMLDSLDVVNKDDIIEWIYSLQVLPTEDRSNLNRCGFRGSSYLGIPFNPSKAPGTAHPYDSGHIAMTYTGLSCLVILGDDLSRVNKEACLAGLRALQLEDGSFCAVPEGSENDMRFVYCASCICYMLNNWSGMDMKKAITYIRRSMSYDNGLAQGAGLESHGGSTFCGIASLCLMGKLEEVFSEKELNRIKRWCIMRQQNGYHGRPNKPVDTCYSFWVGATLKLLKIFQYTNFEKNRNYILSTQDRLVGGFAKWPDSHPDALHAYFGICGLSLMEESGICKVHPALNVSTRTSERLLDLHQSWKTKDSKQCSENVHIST

| Target | log2 fold change (saracatinib) | log2 fold change (sotrastaurin) | log2 fold change (alvocidib) | log2 fold change (Tubastatin A) | log2 fold change [1] | log2 fold change (defactinib) | log2 fold change (rucaparib) | log2 fold change [2] | log2 fold change (encorafenib) | log2 fold change [3] | log2 fold change [4] | log2 fold change (filanesib) | log2 fold change (zotarolimus) | log2 fold change (idasanutlin) | log2 fold change (alisertib) | log2 fold change [5] | log2 fold change (gefitinib) | log2 fold change [6] | log2 fold change (lapatinib) | log2 fold change (pictilisib) |
| --- | --- | --- | --- | --- | --- | --- | --- | --- | --- | --- | --- | --- | --- | --- | --- | --- | --- | --- | --- | --- |
| PGGT1B (UniProt P53609) | 0 | 0.121 | -0.014 | -0.047 | -0.025 | 0.001 | -0.032 | -0.017 | 0.013 | 0.227 (active) | -0.112 | 0.047 | -0.006 | -0.025 | -0.03 | -0.031 | -0.013 | 0.058 | -0.019 | 0.037 |
| PRCP (UniProt P42785) | 0.019 | 0.054 | 0.003 | -0.01 | 0.025 | -0.009 | 0.01 | -0.035 | 0.007 | 0.05 | 0.009 | -0.038 | -0.007 | -0.055 | -0.013 | -0.074 | 0.029 | 0.065 | -0.014 | 0.019 |
| PIGT (UniProt Q969N2) | -0.024 | -0.023 | -0.021 | -0.052 | 0.029 | 0.012 | -0.002 | 0.013 | 0.048 | -0.015 | -0.004 | 0 | 0.012 | -0.02 | -0.081 | 0.046 | -0.006 | -0.013 | 0.027 | -0.007 |
| PCK2 (UniProt Q16822) | 0.021 | -0.003 | -0.113 | -0.139 | -0.006 | -0.048 | -0.009 | 0.015 | -0.007 | 0.01 | -0.339 (active) | -0.007 | 0.045 | -0.044 | -0.035 | 0.024 | -0.025 | 0.027 | -0.045 | 0.011 |
